RAD52 inh: RAD52 DNA annealing inhibitors, primary screen, biochemical, FRET, single point, set 2; DNA repair protein RAD52 homolog (Homo sapiens), P43351; recombinant RAD52 DNA annealing, FRET fluorescence; inhibition, % at 18.7 µM; hit rate 0.46% among 360,000; AID 651710, 2012;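 active means every replicate showing at least 50% inhibition; inconclusive means mean inhibition at least 50% but not in every replicate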
MLL AF4-AF9 inh: inhibitors of AF4 peptide binding to AF9, primary screen, biochemical, AlphaScreen, biotin-AF4 peptide, FLAG-AF9, single point. AID 651704, 2012. Protein AF-9 (Homo sapiens), P42568. inhibition, % at 10 µM. hit rate 0.47% among 350,000;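 active means every replicate reaching a set inhibition limit, whatever the replicate mean, cut at about 25% in these data; inconclusive means mean inhibition reaches that limit but some replicates miss it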
Target sequence (P42568 whole entry, looked up): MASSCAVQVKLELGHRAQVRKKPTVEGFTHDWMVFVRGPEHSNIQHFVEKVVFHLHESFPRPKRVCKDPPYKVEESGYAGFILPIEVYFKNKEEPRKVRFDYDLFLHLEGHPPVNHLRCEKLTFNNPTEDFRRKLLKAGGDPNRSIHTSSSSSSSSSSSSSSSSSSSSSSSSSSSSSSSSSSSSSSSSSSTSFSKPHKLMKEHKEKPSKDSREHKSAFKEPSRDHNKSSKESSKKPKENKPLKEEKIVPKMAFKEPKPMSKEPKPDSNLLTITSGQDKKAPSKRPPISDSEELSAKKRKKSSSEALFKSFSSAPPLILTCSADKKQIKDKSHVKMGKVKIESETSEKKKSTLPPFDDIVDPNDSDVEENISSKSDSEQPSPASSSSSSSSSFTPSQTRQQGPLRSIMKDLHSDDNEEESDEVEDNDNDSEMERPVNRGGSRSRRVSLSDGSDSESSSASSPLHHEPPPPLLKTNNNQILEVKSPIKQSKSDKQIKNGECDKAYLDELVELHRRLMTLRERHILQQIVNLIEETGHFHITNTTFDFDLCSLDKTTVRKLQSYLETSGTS
Glyco luc inh: increase of ERlucT glycosylation luciferase signal, primary screen, N-linked glycosylation inhibitor project, D54 ERlucT cells, luminescence, set 2 | AID 588692, 2011 | hit rate 0.23% among 360,000 | D54 ERlucT glycosylation luciferase reporter, 24 h; percent of 100 nM tunicamycin response | reporter increase, % at 12.5 µM;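 active means mean luciferase reporter signal, scaled so untreated is 0 and the glycosylation-blocking control 100, at or above a set limit in every replicate; inconclusive means mean reaches the limit but not every replicate does; inactive means mean below the limit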;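 further: luciferase carries N-glycosylation sites so blocking glycosylation raises the light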
RAD54 branch: inhibitors of human RAD54 branch migration, primary screen, biochemical, fluorescence, single point; DNA repair and recombination protein RAD54-like (Homo sapiens), Q92698; RAD54 Holliday junction branch migration, FAM/BHQ fluorescence; inhibition, % at 10.4 µM; hit rate 0.14% among 360,000; AID 602329, 2012;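 active means mean normalized replicate activity at least 40 and at least half of replicates scoring 40 or more; inconclusive means only one of the two criteria met; inactive means mean below 40 and under half of replicates reaching 40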;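 further: inhibitors cause a drop in the FAM fluorescence signal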
CASP6 VEID inh: human caspase-6 inhibitors, primary screen, biochemical, VEID-R110 fluorescence, single point, set 2 | P55212 | purified caspase-6, Z-VEID-R110 cleavage fluorescence | inhibition, % at 12.5 µM | hit rate 0.53% among 350,000 | AID 686996, 2013;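 active means mean inhibition across replicates at least about 35%, with every replicate also reaching that limit, limit read from the data; inconclusive means only one of the two criteria met; inactive means neither criterion met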
RAD52 DNA ctr: DNA-binding compounds via dye displacement, dose response, artefact control for RAD52 inhibitor project, biochemical, fluorescence polarization, cherry-pick. hit rate 8% among 1,000. Salmon sperm DNA/acridine orange FP displacement. shares compounds with RAD52 inh. AC50, µM;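 active means fitted half-maximal concentration for signal loss at or below twice the highest dose tested, in every separate run, actives reach about 64 µM in these data; inconclusive means runs disagree, or flat partial signal loss, or poor fit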
Large screens that a line does not name were inactive (follow-up assays come after a bar, where shown). Most compounds without a hit are left out; they make up all but 1.2% or so of the library.

COc1ccc2c3c([nH]c2c1)C(C)N(CCC(=O)NN)CC3 (centres undefined)	RAD52 inh 79.3 | RAD52 DNA ctr inactive
Cc1ccc(S(=O)(=O)Nc2ccc3c(c2)CC(=O)N([C@@H](C)CO)C[C@H](C)[C@H](CN(C)C(=O)Nc2ccc4c(c2)OCO4)O3)cc1	none (no result: Glyco luc inh)
C[C@H](CO)N1C[C@H](C)[C@H](CN(C)S(=O)(=O)c2cn(C)cn2)OCCCC[C@H](C)Oc2ccc(NC(=O)c3ccccc3)cc2C1=O	none (no result: Glyco luc inh)
CC(=O)OCn1ncc(N2CCOCC2)c(Br)c1=O	RAD52 inh 94, MLL AF4-AF9 inh 42 | RAD52 DNA ctr inactive
O=C(N/N=C/c1c(O)ccc2ccccc12)C(=O)N1CCCC1	none
O=C(c1cccnc1)N1C[C@@H]2[C@H](c3ccccc31)[C@@H](CO)N2C(=O)C1CCCCC1	none (no result: Glyco luc inh)
C[C@H]1CN([C@@H](C)CO)C(=O)c2cccc(NS(=O)(=O)c3ccc(Cl)cc3)c2O[C@H]1CN(C)Cc1ccc(C(F)(F)F)cc1	none (no result: Glyco luc inh)
COc1ccc(-c2cc(NC=O)c3ncc(-c4cccc(C(=O)NCCN(C)C)c4)n3c2)c(OC)c1	RAD52 inh 56.8 | RAD52 DNA ctr inactive
O=C(O)CCCCNCc1ccccc1	none (no result: RAD52 inh, MLL AF4-AF9 inh, CASP6 VEID inh)
CCCCN(CC)CCNC(=O)c1cc2c(=O)[nH]c3ccccc3c2s1	none
CN1C(=O)c2cc(NC(=O)C3CC3)ccc2OC[C@H]2O[C@H](CC(=O)NC3CCC3)CC[C@@H]21	none (no result: Glyco luc inh)
CC(C)(C)S(=O)N1Cc2cc(C(=O)O)nc(-c3cccc(-c4cccc(F)c4)c3)c2[C@H]1CCO (some centres undefined)	none (no result: Glyco luc inh)
C[C@@H]1CN([C@@H](C)CO)C(=O)c2cc(NS(=O)(=O)c3ccc(F)cc3)ccc2O[C@@H](C)CCCCO[C@H]1CN(C)C(=O)Nc1ccccc1	none (no result: RAD52 inh, MLL AF4-AF9 inh, Glyco luc inh, CASP6 VEID inh)
OCCNc1c2ccccc2nc2ccccc12	RAD52 inh 79, Glyco luc inh 66 (no result: RAD54 branch) | RAD52 DNA ctr 60µM
COc1ccccc1-c1cn(CC[C@@H]2CC[C@H](NS(=O)(=O)c3ccccc3C)[C@H](CO)O2)nn1	none (no result: Glyco luc inh)
CCOc1ccc2[nH]c3c(c2c1)CNCC3	RAD52 inh 55.2 | RAD52 DNA ctr inactive
COCCNC(=S)Nc1ccc2nc(N3CCCC3)cc(C)c2c1	none (no result: RAD52 inh, MLL AF4-AF9 inh, CASP6 VEID inh)
Fc1ccccc1CNc1nc(NCC2CC2)nc2ccsc12	RAD52 inh 51 | RAD52 DNA ctr inactive
CC[N+](CC)(CC)CCCCOc1ccc2c(c1)C(=O)c1cc(OCCCC[N+](CC)(CC)CC)ccc1-2	RAD52 inh 102.2, RAD54 branch 98.9 | RAD52 DNA ctr 21.2µM
CCOc1ccc2c(C)nc(NC3=NC(C)(C)C=C(C)N3)nc2c1	RAD52 inh 91.1 (no result: MLL AF4-AF9 inh) | RAD52 DNA ctr inactive
Cc1ccccc1-c1cnc2c(c1)C(=O)N([C@H](C)CO)C[C@@H](C)[C@H](CN(C)Cc1ccncc1)O2	none (no result: Glyco luc inh)
CN(C)CCNc1ccc(CO)c2oc3ccc(O)cc3c(=O)c12	RAD52 inh 81 (no result: RAD54 branch) | RAD52 DNA ctr 55µM
COc1cc(OC)cc(C2=Cc3ccccc3C(CC(C)=O)N2c2ccc(C#CC3(N)CCCCC3)cc2)c1 (centres undefined)	RAD52 inh 91 (no result: Glyco luc inh, RAD54 branch) | RAD52 DNA ctr inactive
CN(C)CCNC(=O)c1csc(Nc2cccc3ccccc23)n1	RAD52 inh 51 | RAD52 DNA ctr inactive
NCCCC[C@H]1CNC(=S)N1CC1CCCCC1	RAD52 inh 85 | RAD52 DNA ctr inactive
CCOC(=O)c1c(-c2ccccc2)oc2ccc(OCC(O)CNCCN(C)C)cc12 (centres undefined)	RAD52 inh 83.0, MLL AF4-AF9 inh 33.8 | RAD52 DNA ctr inactive
COc1ccc(NC(=S)NC23CN4CN(CN(C4)C2)C3)c(OC)c1	RAD52 inh 86.4 (no result: RAD54 branch) | RAD52 DNA ctr inactive
O=c1ccn([C@@H]2O[C@H](CNCc3c(OCc4ccccc4F)ccc4ccccc34)[C@@H](O)[C@H]2O)c(=O)[nH]1	none
CCCCN(CCCNC(=S)NCCCc1cnc[nH]1)c1ccc(Br)cn1	RAD52 inh 55.4 | RAD52 DNA ctr inactive
CCN(CC)CCN(C(=O)c1ccc(C(=O)c2ccccc2)cc1)c1nc2cc3c(cc2s1)OCO3	none
COc1ccc(CN(C)C[C@@H]2Oc3ccc(NC(=O)Nc4ccccc4)cc3CC(=O)N([C@H](C)CO)C[C@@H]2C)cc1	none (no result: Glyco luc inh)
CN(C1CCCCC1)S(=O)(=O)c1ccc(C(=O)Nc2sc3c(c2C(N)=O)CC(C)(C)NC3(C)C)cc1	RAD52 inh 77.8 | RAD52 DNA ctr inactive
CNC[C@@H]1OCCCC[C@@H](C)Oc2ccc(NC(=O)Cc3ccccc3)cc2C(=O)N([C@@H](C)CO)C[C@H]1C	none (no result: Glyco luc inh)
COC(=O)C1=C(C)N(Cc2cccc(C(F)(F)F)c2)C(=NCc2ccc(C(F)(F)F)cc2)NC1c1ccc(C(F)(F)F)cc1 (centres undefined)	none (no result: MLL AF4-AF9 inh, Glyco luc inh, RAD54 branch)
C[n+]1c2n(c3ccccc31)N=C(c1cc(C(C)(C)C)c(O)c(C(C)(C)C)c1)CS2	RAD52 inh 60, MLL AF4-AF9 inh 27 (no result: RAD54 branch) | RAD52 DNA ctr inactive
O=C(C[C@@H]1C=C[C@@H](NC(=O)CCN2CCCCC2)[C@H](CO)O1)NCc1ccc(Cl)c(Cl)c1	none (no result: Glyco luc inh)
C[C@@H]1CN([C@H](C)CO)C(=O)c2ccccc2-c2ccccc2CO[C@H]1CN(C)C(=O)C1CC1	none (no result: Glyco luc inh)
OCCSc1nc(-c2ccccc2)nc2ccc(F)cc12	none (no result: RAD54 branch)
c1ccc2c(c1)c1c(c3ccccc32)CN2CCCC2C1 (centres undefined)	RAD52 inh 103 (no result: RAD54 branch) | RAD52 DNA ctr 25µM
OCCN1CCN(CC(O)COc2ccc(C34CC5CC(CC(C5)C3)C4)cc2)CC1 (centres undefined)	RAD52 inh 56.8 (no result: RAD54 branch) | RAD52 DNA ctr inactive
O=C1C(SCCO)=C(SCCO)C(=O)c2ccccc21	none
Cc1cc(Cl)ccc1NC(=O)CN1CCCC1	none
C=CC(=C)CC(NC)c1ccccc1 (centres undefined)	RAD52 inh 59, MLL AF4-AF9 inh 28 | RAD52 DNA ctr inactive
CCOC(=O)c1c(CN(C)C)n(C)c2c(O)c(N=NC(N)=O)c3ccc(Br)cc3c12	RAD52 inh 101, Glyco luc inh 28, RAD54 branch 58 | RAD52 DNA ctr inactive
O=C(C[C@@H]1CC[C@@H]2[C@H](COC[C@@H](O)CN2C(=O)c2cccnc2)O1)NCc1ccc(Cl)cc1	none (no result: Glyco luc inh)
Cc1cc(C)nc(/N=C(\N)Nc2ccc(OCc3ccccc3)cc2)n1	RAD52 inh 55, Glyco luc inh 48 (no result: RAD54 branch) | RAD52 DNA ctr inactive
COc1ccc2cc(CNCCOCCOCCNCc3ccc4cc(OC)ccc4c3)ccc2c1	RAD52 inh 64 (no result: RAD54 branch) | RAD52 DNA ctr inactive
O=C(N/N=C/c1cccc([N+](=O)[O-])c1)c1cc[n+](CCO)cc1	RAD52 inh 82.3 | RAD52 DNA ctr inactive
CN(C)c1cccc2cccc(N(C)C)c12	RAD52 inh 93 (no result: MLL AF4-AF9 inh) | RAD52 DNA ctr inactive
